ugtP null kill: compounds lethal to S. aureus RN4220 ugtP deletion mutant; OD600 growth, 16 h; growth inhibition, % (no concentration beside the values); 330,000 compounds, 0.54% hits; AID 1259309; in the data active means growth inhibition above about 68%;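 further: plate controls were untreated wells for no effect and antibiotic for full effect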
MazF activator: activators of E. coli MazEF toxin-antitoxin RNase; AID 504720; 350,000 compounds, 0.32% hits; FAM/BHQ RNA-DNA oligo cleavage fluorescence, 5 h; activation, % at 20 µM; P0AE70; in the data active means activation above about 50%
Target sequence (P0AE70 whole entry, looked up): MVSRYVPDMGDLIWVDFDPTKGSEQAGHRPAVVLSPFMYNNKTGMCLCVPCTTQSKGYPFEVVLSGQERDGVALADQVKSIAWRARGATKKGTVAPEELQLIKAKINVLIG
SSB-PriA inh: inhibitors of Klebsiella pneumoniae PriA binding to SSB C-terminal tail; AlphaScreen SSBct-PriA binding, biotinylated peptide; inhibition, % at 33 µM; 430,000 compounds, 0.6% hits; in the data active means inhibition mostly above about 37%, no sharp cut-off; inactive means mostly below about 20%;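 further: plate controls were negative control peptide for no effect and reference peptide for full effect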
BJeLR viability: BJeLR cell viability loss. BJeLR (HRASV12) viability, CellTiter-Glo ATP luminescence, 48 h. 300,000 compounds, 0.17% hits. inhibition, % (concentration not given with the values); in the data active means inhibition above about 50%
Sa RN4220 lethal: kills Staphylococcus aureus RN4220 | S. aureus RN4220 growth, OD600, 16 h | inhibition, % (concentration not given with the values) | AID 1259311 | 330,000 compounds, 0.33% hits; in the data active means inhibition above about 85%;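 further: plate controls were untreated cells for no effect and reference antibiotic for full effect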
The depositor's hits bear a star; i = inactive; · = no result given; ! = repeats disagree. Only some compounds are listed: those with a hit (about 1.2% of all), similar ones and a draw of the others.

SMILES | ugtP null kill | MazF activator | SSB-PriA inh | BJeLR viability | Sa RN4220 lethal
COc1ccc2nc(C)cc(SCC(=O)NNC(=O)COc3ccc(C)cc3)c2c1 | -6 | 51* | -14 | -5 | 3
CCCCCn1c(=O)c(C(=O)Nc2ncccc2C)c(O)c2ccccc21 | 101* | 7 | -10 | -9 | 53
CC(C)(C)c1cnnn1-c1ccc(C(=O)CCl)cc1 | 98* | 9 | -11 | 1 | 96*
CCCCOc1ccc(Cc2cnc(N)nc2N)cc1 | 66 | 12 | 7 | 4 | 6
O=[N+]([O-])c1ccc(O)c2cccnc12 | 7 | -7 | 4 | -1 | 1
COc1cccc(NC(=O)NCCn2ccnc2-c2ccccn2)c1 | · | · | -3 | · | ·
C[C@H](NC(=O)c1cc2c(cn1)[nH]c1ccccc12)C(=O)O | · | -1 | -11 | 8 | ·
O=C(N[C@H]1CCCc2ccccc21)C1CCN(c2ccc(-n3cncn3)nn2)CC1 | · | · | 0 | · | ·
COc1ccc(OC(=O)C(C)N2C(=O)c3ccccc3C2=O)cc1 (stereo unspecified) | 9 | 1 | -10 | -1 | 7
Cc1cc2nc(SCCOC(=O)Nc3cccc(Cl)c3)nc(C)c2cc1C | -20 | -15 | -42 | · | -2
COc1cc([C@@H]2c3cc4c(cc3[C@@H](NC3CCN(Cc5ccccc5)CC3)[C@H]3COC(=O)[C@H]23)OCO4)cc(OC)c1O | · | · | · | 86* | ·
Cc1ccc(Nc2c(-c3ccc(N4CCOCC4)cc3)nc3ncccn23)cc1C | 6 | 10 | 0 | -11 | 4
CCN1CCN(Cc2ccc(NC(=O)c3ccc(C)c(NC(=O)c4cncc(-c5cccs5)c4)c3)cc2C(F)(F)F)CC1 | -8 | -66 | 47* | · | -6
COc1ccc(C2C(C(=O)c3ccccc3)N3c4ccccc4C=CC3C2[N+](=O)[O-])cc1 (stereo unspecified) | -8 | 63* | -1 | · | 3
COC(=O)COc1cccc(C=NNC(=O)CCSc2ccccc2)c1 | -8 | · | -11 | · | -6
CCCN1C(=O)/C(=C/c2ccc(C)s2)SC1=Nc1ccc(OC)cc1 | · | -12 | 6 | 9 | ·
COc1cnc(-c2ccccn2)nc1N(C)c1ccccc1 | · | 5 | 98* | -5 | ·
CCCn1c(SCC(=O)Nc2nnc(C(C)C)s2)nc2c1c(=O)n(C)c(=O)n2C | -4 | 13 | -13 | 1 | 2
COC(=O)c1ccc2c(c1O)C(=O)c1ccccc1C2=O | 97* | 5 | 35 | -3 | 97*
Cc1ccc(C)c(Nc2c([N+](=O)[O-])ccc3nonc23)c1 | 10 | 8 | 50* | -13 | 10
CC1(C)CC(=O)C2=C(C1)OC(N)=C(C#N)C2c1ccccc1 (stereo unspecified) | -8 | 12 | -5 | 1 | 8
CCCCCCCCCCCC(=O)NC(C(=O)O)C(O)c1ccccc1 (stereo unspecified) | 15 | -14 | 97* | 7 | 8
C=CCNC(=S)N1CCN(c2cccc(C(F)(F)F)c2)CC1 | -5 | -3 | -12 | 6 | 3
COc1cc(C(=O)OC(C)C(=O)NC(=O)NC2CCCCC2)ccc1OC(F)F (stereo unspecified) | 91* | 1 | -1 | · | 52
CN(C)CCCNC(=O)c1ccc(-c2cc(O)c3ncccc3c2)cc1 | 3 | 10 | 83* | · | -3
SMILES | ugtP null kill | MazF activator | SSB-PriA inh | BJeLR viability | Sa RN4220 lethal
Cc1nnc2ccc(N3CCN(C(=O)COc4cccc(Cl)c4)CC3)nn12 | · | · | -5 | · | ·
N#C/C(=C/c1ccc(N2CCOCC2)o1)c1nc2ccccc2[nH]1 | -15 | 428* | 8 | · | 1
Cn1cccc1-c1cc(C(=O)NN=Cc2ccccc2Cl)[nH]n1 | -8 | · | 40* | · | 14
COc1ccc(CC(=O)N(CCN2CCOCC2)c2nc3ccc(SC)cc3s2)cc1OC | · | · | 29* | · | ·
Cc1noc(CNC(=O)c2cccc3ccccc23)n1 | · | · | -1 | · | ·
CCC(=O)Oc1ccc2c(c1)O/C(=C\c1ccco1)C2=O | · | 691* | -7 | -6 | ·
O=[N+]([O-])c1nn(-c2cccc(Cl)c2)n(O)c1=NC1CCCCCC1 | · | · | 66* | · | ·
CCC(CO)Oc1cc(NCc2ccc(C)c(C)c2)c2ncn(C(C)C)c2c1 (stereo unspecified) | 12 | 2 | 36 | · | 2
CO/N=C(\C(=O)N[C@@H]1C(=O)N2C(C(=O)O)=C(COC(C)=O)CS[C@H]12)c1csc(N)n1 | · | · | i | · | ·
N#CC(C#N)=C(Nc1ccc(F)cc1)SCc1cccc(F)c1 | 98* | -4 | -8 | 31 | 99*
O=C(NCCCn1ccnc1)C(=O)NCC1OCCN1S(=O)(=O)c1ccc([N+](=O)[O-])cc1 (stereo unspecified) | · | · | 80* | · | ·
CC(C)n1cc(/C=C/c2cc[n+](C)cc2)c2ccccc21 | 2 | 69* | -10 | 4 | 2
COc1ccc(OC)c(C2C(C(=O)Nc3nc4ccccc4s3)=C(C)NC3=C2C(=O)CCC3)c1 (stereo unspecified) | -6 | 4 | -26 | -3 | -6
CCCc1cc(=O)oc2cc(C)cc(OCc3nn[nH]n3)c12 | 0 | 3 | -25 | -7 | 6
FC(F)(F)c1cccc(NC(=S)Nc2ccc(Cl)cc2Cl)c1 | 84* | 6 | -18 | 3 | 98*
CCOC(=O)c1ccc(NC(=O)c2ccccc2[N+](=O)[O-])cc1 | 11 | -1 | 6 | -5 | 6
CN1C(=O)C(C)(C)c2cc(S(=O)(=O)NCc3ccc(Cl)cc3)ccc21 | 4 | 5 | -2 | -7 | 3
COc1ccc(S(=O)(=O)N2CCOC2CNC(=O)C(=O)NCc2ccncc2)cc1 (stereo unspecified) | 10 | 1 | 3 | -2 | 2
Cc1ccc(Nc2c([N+](=O)[O-])cc(C(=O)N3CC(=O)Nc4ccccc43)cc2[N+](=O)[O-])c(C)c1 | -13 | 10 | 43* | -3 | -4
CCNC(=S)N/N=C/c1sc(N2CCCCC2)nc1-c1cccs1 | · | 257* | · | 6 | ·
CCN1CCc2c(sc(NC(=O)c3ccc(C(=O)c4ccccc4)cc3)c2C(N)=O)C1 | -21 | 274* | 15 | -5 | -10
O=C1c2ccccc2C2=Nc3ccccc3SC(c3cccc(F)c3)C12 (stereo unspecified) | -2 | 12 | 27 | -13 | -6
Fc1ccc(CNC(=S)Nc2cccc(Cl)c2)cc1 | -29 | 12 | -31 | -2 | -6
CNC(=O)c1c2c(nc3ccc(Br)cc13)CCCC2 | 83* | 4 | -10 | -4 | 2
Cc1cccc(-c2nc3scc(CCNC(=O)c4cccs4)n3n2)c1 | · | · | -17 | · | ·
SMILES | ugtP null kill | MazF activator | SSB-PriA inh | BJeLR viability | Sa RN4220 lethal
Cc1ccc(-n2nnnc2SCc2nc3sc(C)c(C)c3c(=O)[nH]2)cc1 | -4 | 68* | -1 | 9 | 3
Cc1ccc(CC2S/C(=N/c3ccccn3)NC2=O)cc1 (stereo unspecified) | · | -9 | · | -3 | ·
Cc1ccc(Cl)cc1S(=O)(=O)N1CC(N2C(=O)C3CC=CCC3C2=O)C1 (stereo unspecified) | · | · | -22 | · | ·
COC(=O)c1ccc2nc(N)sc2c1 | · | · | 53* | · | ·
CCOc1ccc(CCNC(=O)CCNC(=O)c2ccccc2Cl)cc1OCC | 2 | -7 | 1 | 0 | 1
COC(=O)c1ccc(Oc2ccc(C(C)(C)C)cc2)c([N+](=O)[O-])c1 | 95* | -13 | -5 | -2 | -15
O=[N+]([O-])c1cc(Cl)c(O)c2ncccc12 | 98* | -3 | 86*! | 6 | 99*

Screens from PubChem BioAssay.
